“And” between values parts separate entries of the source, which are not always exact repeats. Identical values can stand only once. Inconclusive results are not listed. Unmarked numbers belong to inactive results. The source made the active and inactive calls. Calls follow the shape of the dose curve; as a rule, active = well fitted activation curve with a large enough effect; inconclusive = small, poorly fitted or top-dose-only effect; inactive = no such curve, though single readings can be large or run the other way.

Activation and Potency data for 40 molecules are collected here from PubChem BioAssay (NCATS).
Potency is read from the fitted curve at half-maximal effect.

Cellular tumor antigen p53 (Homo sapiens), sequence (P04637 whole entry, looked up): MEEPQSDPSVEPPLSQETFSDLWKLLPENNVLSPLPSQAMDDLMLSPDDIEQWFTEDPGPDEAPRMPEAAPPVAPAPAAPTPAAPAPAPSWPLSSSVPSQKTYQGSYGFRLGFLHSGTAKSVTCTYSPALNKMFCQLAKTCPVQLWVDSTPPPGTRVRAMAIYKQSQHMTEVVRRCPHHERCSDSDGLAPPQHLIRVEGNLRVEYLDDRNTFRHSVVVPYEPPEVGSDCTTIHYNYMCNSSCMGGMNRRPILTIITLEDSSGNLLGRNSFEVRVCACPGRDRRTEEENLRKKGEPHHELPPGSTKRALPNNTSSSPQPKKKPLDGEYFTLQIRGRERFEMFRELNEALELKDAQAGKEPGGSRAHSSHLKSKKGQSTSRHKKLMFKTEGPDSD

The target of this experiment is Cellular tumor antigen p53 (Homo sapiens) (UniProt P04637). In words: Primary qHTS for small molecule compounds that upregulate eGFP-tagged delta133p53alpha (in N-terminal) cells. (AID 2060322). Also: nearly all actives have a fitted effect of over 75% in size.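 As to activation: cells pre-induced with doxycycline then dosed without doxycycline; series mostly up to about 56 µM; 0% = DMSO vehicle and 100% = reference activator.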 As to conditions: NCI-H358 eGFP-delta133p53alpha fluorescence, 24 h; activation: stronger effect = higher value. An outline of the steps:
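NCI-H358 cells pre-induced 24 h with 10 ng/ml doxycycline for eGFP-delta133p53alpha, plated dox-free and exposed 24 h at 37C to titrated compounds. Fixed, Hoechst-stained; gated GFP peak intensity by laser scanning cytometry, normalized to DMSO (0%) and 57.5 uM 5-azacytidine (100%).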
Turning to `COc1cc([C@@H]2c3cc4c(cc3[C@@H](O[C@@H]3O[C@@H]5CO[C@@H](c6cccs6)O[C@@H]5[C@H](O)[C@@H]3O)[C@H]3COC(=O)[C@H]23)OCO4)cc(OC)c1O`, the activation was -12.2%.
Still for that read-out and setting: then `NC(=O)c1nnn(Cc2cc(Cl)c(C(=O)c3ccc(Cl)cc3)c(Cl)c2)c1N`, with -8.58%; and `COc1ccc(C(Cl)=C(c2ccc(OC)cc2)c2ccc(OC)cc2)cc1`, with -1.67%.
The same measure, in the same setting: then `CCCCCC(C)N` (stereo not given), with 28.8%; and `CC[C@H]1OC(=O)[C@H](C)C(=O)[C@H](C)[C@@H](O[C@H]2O[C@H](C)C[C@H](N(C)C)[C@@H]2O)[C@](C)(OC)C[C@@H](C)C(=O)[C@H](C)[C@H]2N(CCCCn3cnc(-c4cccnc4)c3)C(=O)O[C@]12C`, with 1.46%; and `CCCOC(=O)c1ccccc1`, with -2.82%.
With `O=C(Cn1ccnc1[N+](=O)[O-])NCCO`, the activation is -9.21%.
Consider `CC[C@H]1OC(=O)[C@H](C)[C@@H](O[C@H]2C[C@@](C)(OC)[C@@H](O)[C@H](C)O2)[C@H](C)[C@@H](O[C@@H]2O[C@@H](C)C[C@H](N(C)C)[C@@H]2O)[C@](C)(O)C[C@@H](C)C(=O)[C@H](C)[C@@H](O)[C@]1(C)O`, for which the activation was 29.3%.
Same read-out and setting: then `CC(=O)C1=C(O)C=C2Oc3c(C(C)=O)c(O)c(C)c(O)c3C2(C)C1=O` (stereo not given), with 47.4%; and `Nc1ccc(O)c(C(=O)O)c1`, with -19.2%.
Still for that read-out and setting: then `COC(=O)N[C@H](C(=O)N[C@@H](Cc1ccccc1)[C@@H](O)CN(Cc1ccc(-c2ccccn2)cc1)NC(=O)[C@@H](NC(=O)OC)C(C)(C)C)C(C)(C)C`, with -2.82% and 23.4%; and `O=C(O)c1ccccc1S`, with 19.8%.
The same measure, in the same setting: then `CCCCCCCCCCCCCCCCCCNC(=O)OC1CCN(C(=O)OC[C@H](COC(=O)N(Cc2cccc[n+]2CC)C(=O)c2ccccc2OC)OC)CC1`, with 1.67%; and `O=c1cc[nH]c(=S)[nH]1`, with 7.34%.
As to `NC(=O)CC[C@@H](N)C(=O)O`, the activation was 1.69%.
The same measure, in the same setting: then `O=C(N/N=C/c1ccc([N+](=O)[O-])o1)c1ccc(O)cc1`, with 24.3%; and `COc1ccc(/C(C)=C/C(=O)O)c(OC)c1`, with -10.7%; and `CN1CCN(C(=O)C2CCCCC2)CC1`, with -11.7%.
As for `CCOC(=O)c1ccc(O)cc1`, the activation is -12.6%.
`Cc1ccc(N)cc1O`: the Potency was 28.2 µM (active).
As for `CNS(=O)(=O)Cc1ccc2[nH]cc(CCN(C)C)c2c1`, the activation is -6.69% and -7.27%.
On the same count and under the same terms, then `C/C(=N/NC(=O)c1ccncc1)C(=O)O`, with 7.34%; and `COc1ccc2cc1Oc1ccc(cc1)C[C@H]1c3cc(c(OC)cc3CCN1C)Oc1c(OC)c(OC)cc3c1[C@H](C2)N(C)CC3`, with -18.2%; and `NC(=O)n1c(O)c(C(=O)c2cccs2)c2cc(Cl)ccc21`, with -6.21%.
Turning to `CCOc1ccccc1C(N)=O`, the activation was -11.9%.
Still for that read-out and setting: then `CO[C@H]1C[C@@H]2CC[C@@H](C)[C@@](O)(O2)C(=O)C(=O)N2CCCC[C@@H]2C(=O)O[C@H]([C@H](C)C[C@@H]2CC[C@H](OP(C)(C)=O)[C@H](OC)C2)CC(=O)[C@H](C)C=C(C)[C@@H](O)[C@@H](OC)C(=O)[C@H](C)C[C@H](C)C=CC=CC=C1C`, with 24.8%; and `Nc1ccc(S(=O)(=O)c2ccc(N)cc2)cc1`, with 7.53%; and `C=C1C[C@H]2[C@@H]3C=C(C)C4=CC(=O)CC[C@]4(C)[C@H]3CC[C@]2(C)[C@@]1(OC(C)=O)C(C)=O`, with -0.837%.
With `Cc1cc(=O)oc2cc(O[C@@H]3SC[C@@H](O)[C@H](O)[C@H]3O)ccc12`, the activation was 23.2%.
Same read-out and setting: then `CC(C=CC=C(C)C=CC1=C(C)CCCC1(C)C)=CC=CC=C(C)C=CC=C(C)C=CC1=C(C)CCCC1(C)C`, with 13.6%.
For the molecule `CCNC(=O)[C@H]1O[C@@H](n2cnc3c(N)nc(NCCc4ccc(CCC(=O)O)cc4)nc32)[C@H](O)[C@H]1O`, the activation was 29.2%.
Still for that read-out and setting: then `C[C@]12C=CC(=O)C=C1CC[C@@H]1C2=CC[C@]2(C)[C@@H](C(=O)CN3CCN(c4cc(N5CCCC5)nc(N5CCCC5)n4)CC3)CC[C@@H]12`, with -22.1%; and `C[C@@]12C[C@@]3(O)O[C@@H](O1)[C@]1(COC(=O)c4ccccc4)[C@@H]3C[C@@]12O[C@@H]1O[C@H](CO)[C@@H](O)[C@H](O)[C@@H]1O`, with 35.7%; and `C[C@H]1C[C@@H]2[C@@H]([C@@H](O)C[C@@]3(C)[C@H]2CC[C@]3(O)C(=O)CO)[C@@]2(C)C=CC(=O)C=C12`, with -16.2%.
As for `CC(=O)Nc1ncc([N+](=O)[O-])s1`, the activation was -1.69%.
The same measure, in the same setting: then `O=C(O)Cn1c(C(=O)Nc2nc(-c3ccccc3Cl)cs2)cc2ccccc21`, with 5.08%; and `CC=CCC=CCCC(=O)[C@H]1O[C@@H]1C(N)=O`, with -3.35%; and `CCCCCC(N)=O`, with -17.5%.
The same measure, in the same setting: then `Cc1cc(C)c(NC(=O)CN(CC(=O)O)CC(=O)O)c(C)c1Br`, with -11.9%.
On the same count and under the same terms, then `O=C(NCC(O)CO)c1c(I)c(C(=O)NCC(O)CO)c(I)c(N(CCO)C(=O)CO)c1I` (stereo not given), with -8.37%.
